What follows are compounds tested on Sonic hedgehog protein (Shh) (assay: Sonic hedgehog microarray binding compounds – biochemical, small-molecule microarray, 635/667 nm fluorescence, primary screen (AID 1151;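 further: Shh protein binding to compounds spotted on small-molecule microarray slides; score combines spot fluorescence intensity with signal-to-noise across triplicate slides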)). Conditions: 635 nm fluorescence, higher = more signal.

Q: With `CCOC(=O)C1=CC[C@@H](c2ccc(OC)cc2)N(S(=O)(=O)c2ccc(C)cc2)[C@H]1c1ccc(C)cc1` as the compound, how does the composite z-score read?
A: -0.625

Q: Which composite z-score does the source give for `CCOC(=O)C[C@H]1[C@H](OC(=O)Cc2ccc3c(c2)OCO3)[C@@H](NC(=O)c2ccc3ccccc3n2)c2cc(OCCCO)ccc2N1C(=O)Cc1ccc(OC)cc1` here?
A: 0.902

Q: Which composite z-score does the source give for `CC(C)(C)N1CC=CC23O[C@@H]4C=CCOC(=O)[C@@H]4[C@H]2C(=O)N(CCO)[C@@H]3C1=O` (stereo not given in full) here?
A: -0.863

Q: Which composite z-score does the source give for `CCOC(=O)C1=CC[C@@H](c2ccc(OC)cc2)N(S(=O)(=O)c2ccc(C)cc2)[C@H]1CC` here?
A: 0.964

Q: For `COc1ccc(NN2C(C(O)c3ccc(I)cc3)C=CC3C(=O)N(C4CCCCC4)C(=O)C32)cc1` (stereo not given), which composite z-score is on record?
A: 1.3

Q: `C=CCOC(=O)[C@H]1[C@@H]2C(=O)O[C@@H](c3ccccc3)[C@@H](c3ccccc3)N2[C@@H](c2ccc(OCCOC(=O)[C@@H]3C[C@@H]4C(=O)N[C@@H](CCCC[N+](C)(C)C)C(=O)N4[C@@H]3c3ccc(O)cc3)cc2)[C@]12C(=O)Nc1ccc(I)cc12` was tested. Which composite z-score did it give?
A: 2.05

Q: For `Cc1ccc(S[C@]2(C(=O)NCc3ccccc3)CC(=O)N(Cc3ccccc3C(F)(F)F)[C@@H]2c2ccc(CO)cc2)cc1`, which composite z-score is on record?
A: -0.998

Q: For `CC(C)=CCCC(C)=CC(O)C1C=CC2C(=O)NC(=O)C2N1Nc1ccccn1` (stereo not given), which composite z-score is on record?
A: 2.08

Q: With `O=C1O[C@H](c2ccccc2)[C@H](c2ccccc2)N2[C@H]1[C@@H](C(=O)O)[C@]1(C(=O)Nc3ccc(C#CCCO)cc31)[C@H]2c1ccc(OCCO)cc1` as the compound, how does the composite z-score read?
A: 0.314

Q: Which composite z-score does the source give for `C=CCN1C(=O)[C@@]2(O[C@@H](CCn3cc([C@H](O)c4ccccc4)nn3)[C@H]([Si](C)(C)c3ccc(OC)cc3)[C@H]2C)c2cc(N3C(=O)c4cccc5cccc3c45)ccc21` here?
A: -0.339

Q: For `NC(=O)NCC#Cc1ccc2c(c1)[C@]1(C(=O)N2)[C@H](c2ccc(OCCO)cc2)N2[C@H](c3ccccc3)[C@H](c3ccccc3)OC(=O)[C@H]2[C@@H]1C(=O)O`, which composite z-score is on record?
A: -0.501

Q: Which composite z-score does the source give for `CO[C@H]1O[C@H](CO)[C@@H](OC(=O)Nc2ccc3c(c2)OCO3)[C@H](OC(=O)Nc2ccccc2-c2ccccc2)[C@H]1OC(=O)Nc1ccccc1-c1ccccc1` here?
A: 0.333

Q: For `CC1CC/C=C\[C@H]2OC34C=CCN(c5ccc6ccccc6c5)C(=O)[C@H]3N(C(C)CO)C(=O)[C@@H]4C2C(=O)O1` (stereo not given in full), which composite z-score is on record?
A: -0.254

Q: For `COC(=O)[C@@]1(Cc2ccc(OC)cc2)[C@H]2c3cc(C(=O)N4CCCC4)n(Cc4ccc(C(F)(F)F)nc4)c3C[C@H]2CN1C(=O)c1ccccc1`, which composite z-score is on record?
A: -0.246

Q: For `Cc1ccc(C(C)CC(O)C2C=CC3C(=O)N(C)C(=O)C3N2Nc2ccccc2)o1` (stereo not given), which composite z-score is on record?
A: 1.08

Q: With `C=CC[C@@]1(C(=O)N(C)C)N=C(c2ccc(OCCCO)cc2)O[C@@H]1c1ccccc1CN=[N+]=[N-]` as the compound, how does the composite z-score read?
A: 0.38

Q: `COC(=O)[C@@]1(Cc2ccccc2)[C@H]2c3cc(C(=O)N4CCCC4)n(Cc4ccc(OC)c(OC)c4)c3C[C@H]2CN1C(=O)c1ccccc1` was tested. Which composite z-score did it give?
A: -0.121

Q: How did the composite z-score turn out when `N#Cc1ccc(NN2C(C(O)C3CC=CCC3)C=CC3C(=O)N(c4ccccc4)C(=O)C32)cc1` (stereo not given) was run?
A: 2.08

Q: How did the composite z-score turn out when `C=C(C)[C@@H]1CC=C(C(O)C2C=CC3C(=O)N(c4ccccc4)C(=O)C3N2Nc2ccc([N+](=O)[O-])cc2)CC1` (stereo not given in full) was run?
A: 1.11

Q: `COc1ccc([Si](C)(C)[C@H]2[C@H](CCO)O[C@@]3(C(=O)N(Cc4cccc(N(C=O)c5ccccc5)c4)c4ccccc43)[C@@H]2C)cc1` was tested. Which composite z-score did it give?
A: 1.78

Q: For `CCCCC(O)C1C=CC2C(=O)N(c3ccccc3)C(=O)C2N1Nc1ccc([N+](=O)[O-])cc1` (stereo not given), which composite z-score is on record?
A: -0.61

Q: For `COc1ccc([Si](C)(C)[C@@H]2[C@@H](CC(=O)N3CCC[C@H]3CO)O[C@]3(C(=O)N(Cc4ccc(N5CCOC5=O)cc4)c4ccccc43)[C@H]2C)cc1`, which composite z-score is on record?
A: 1.42

Q: How did the composite z-score turn out when `CC(C)NC(=O)[C@@H]1c2ccccc2C(=O)N(Cc2ccccc2C(F)(F)F)[C@H]1c1ccc(CO)cc1` was run?
A: -0.214

Q: `CCCCCC1=C2CNC(Cc3ccccc3)(C(=O)OC)C=C2C(C)C1=O` (stereo not given) was tested. Which composite z-score did it give?
A: -0.695

Q: With `CN(C)c1ccc(C(O)C2C=CC3C(=O)N(Cc4ccccc4)C(=O)C3N2n2cnnc2)cc1` (stereo not given) as the compound, how does the composite z-score read?
A: -0.11

Q: Which composite z-score does the source give for `O=C(NCC(O)CO)[C@@]1(CCS(=O)(=O)c2ccccc2)N=C(c2ccc(OCCCO)cc2)O[C@H]1c1ccccc1` (stereo not given in full) here?
A: -1.04

Q: Which composite z-score does the source give for `COCCCNC(=O)[C@@H]1c2ccccc2C(=O)N(Cc2ccc(OC(F)(F)F)cc2)[C@H]1c1ccc(CO)cc1` here?
A: 1.09

Q: Which composite z-score does the source give for `Cc1ccc(F)cc1S(=O)(=O)N[C@H]1CCN(Cc2ccc(OC(C)C)cc2)C1` here?
A: 1.75

Q: `CC1CC/C=C\[C@H]2OC34C=CCN(c5ccc(Cl)cc5)C(=O)[C@H]3N(CCCCCCO)C(=O)[C@]4(C)C2C(=O)O1` (stereo not given in full) was tested. Which composite z-score did it give?
A: -0.12

Q: `O=C1C2C=CC(C(O)c3c(F)cccc3Cl)N(Nc3ccc([N+](=O)[O-])cc3)C2C(=O)N1c1ccccc1` (stereo not given) was tested. Which composite z-score did it give?
A: 1.01

Q: With `[N-]=[N+]=Nc1ccccc1[C@@H]1OC(c2ccc(OCCCO)cc2)=N[C@]1(CCS(=O)(=O)c1ccccc1)C(=O)NCC(O)CO` (stereo not given in full) as the compound, how does the composite z-score read?
A: -0.475

Q: Which composite z-score does the source give for `C=CC[C@@]1(C(=O)OC)N=C(c2ccc(OCCCO)cc2)O[C@@H]1c1ccccc1N=[N+]=[N-]` here?
A: 2.02

Q: With `COC(=O)[C@@]1(Cc2ccc(OC)cc2)[C@H]2c3cc(C(=O)N4CCCC4)n(CCn4cc([N+](=O)[O-])nc4C)c3C[C@H]2CN1C(=O)c1ccccc1` as the compound, how does the composite z-score read?
A: -0.455

Q: Which composite z-score does the source give for `CN1C(=O)C2C(C3CC3)C=C3CN(Cc4cccc(Cl)c4)[C@@H]([C@@H](O)Cc4ccccc4)C3C2C1=O` (stereo not given in full) here?
A: 1.78

Q: How did the composite z-score turn out when `COc1ccccc1CN1C(=O)c2ccccc2[C@](Cc2ccccc2I)(C(=O)NCC(C)C)[C@@H]1c1ccc(CO)cc1` was run?
A: 0.034

From PubChem BioAssay
